# Assays:
# Experiment in all cases: DAPPL (digital affinity profiling via proximity ligation, sequencing); 10 mM Tris-HCl pH 7.5, 50 mM NaCl, 1 mM DTT, 4% glycerol, room temperature, 30 min; GST-TFs on glutathione beads, 16-mer random dsDNA library, 0.1% formaldehyde crosslink after washing; high values mean tight binding
# FEV = target: T1, FEV (Homo sapiens, UniProt Q99581 1-238); conditions: protein: recombinant; tags: N-terminal GST; dsDNA, one strand shown
# T1 sequence: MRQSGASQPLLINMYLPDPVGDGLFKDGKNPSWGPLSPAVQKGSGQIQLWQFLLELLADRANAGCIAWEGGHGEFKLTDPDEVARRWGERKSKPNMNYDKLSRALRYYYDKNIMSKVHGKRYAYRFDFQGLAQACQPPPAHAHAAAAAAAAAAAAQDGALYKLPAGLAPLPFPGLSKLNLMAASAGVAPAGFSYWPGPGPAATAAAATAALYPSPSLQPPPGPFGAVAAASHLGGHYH
# How it was run: (§1)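 The binding signal reported is, for every hexamer, its read frequency for a factor over its read frequency for the tag-only sample. Reads came from pools of yeast-expressed, GST-fused human transcription factors on glutathione beads, barcoded with DNA and mixed with that sample, which were incubated with 200 nmole of a random double-stranded 16-mer DNA library in Tris/NaCl/DTT/glycerol buffer at room temperature for 30 min. After washing, the pools were crosslinked with 0.1% formaldehyde, proximity-ligated with BsaI/T4 ligase for 1 h at 37 °C, PCR-amplified and sequenced on an Illumina NextSeq500.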
# ETV5 = ETV5 (Homo sapiens, UniProt P41161 1-510); conditions: protein: recombinant; tags: N-terminal GST; dsDNA, one strand shown
# Sequence of ETV5 (P41161 whole entry): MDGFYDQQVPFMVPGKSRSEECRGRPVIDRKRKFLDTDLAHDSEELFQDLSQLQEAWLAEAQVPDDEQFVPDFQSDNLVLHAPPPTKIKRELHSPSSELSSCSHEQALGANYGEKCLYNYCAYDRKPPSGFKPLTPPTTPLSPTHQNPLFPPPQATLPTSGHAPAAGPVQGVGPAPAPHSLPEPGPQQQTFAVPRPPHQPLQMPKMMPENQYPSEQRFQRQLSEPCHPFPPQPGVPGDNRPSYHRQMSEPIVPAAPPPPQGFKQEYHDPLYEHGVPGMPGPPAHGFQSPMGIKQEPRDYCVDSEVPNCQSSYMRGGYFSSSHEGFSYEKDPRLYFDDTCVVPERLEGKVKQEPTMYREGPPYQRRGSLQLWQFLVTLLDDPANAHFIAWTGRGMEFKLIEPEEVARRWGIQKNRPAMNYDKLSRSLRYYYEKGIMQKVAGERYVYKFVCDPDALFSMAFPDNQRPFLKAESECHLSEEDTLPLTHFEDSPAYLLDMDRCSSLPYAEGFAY
# How it was run: as §1
# HSF1 = HSF1 (Homo sapiens, UniProt Q00613 1-529); conditions: protein: recombinant; tags: N-terminal GST; chain copies: 3; dsDNA, one strand shown
# Sequence of HSF1 (Q00613 whole entry): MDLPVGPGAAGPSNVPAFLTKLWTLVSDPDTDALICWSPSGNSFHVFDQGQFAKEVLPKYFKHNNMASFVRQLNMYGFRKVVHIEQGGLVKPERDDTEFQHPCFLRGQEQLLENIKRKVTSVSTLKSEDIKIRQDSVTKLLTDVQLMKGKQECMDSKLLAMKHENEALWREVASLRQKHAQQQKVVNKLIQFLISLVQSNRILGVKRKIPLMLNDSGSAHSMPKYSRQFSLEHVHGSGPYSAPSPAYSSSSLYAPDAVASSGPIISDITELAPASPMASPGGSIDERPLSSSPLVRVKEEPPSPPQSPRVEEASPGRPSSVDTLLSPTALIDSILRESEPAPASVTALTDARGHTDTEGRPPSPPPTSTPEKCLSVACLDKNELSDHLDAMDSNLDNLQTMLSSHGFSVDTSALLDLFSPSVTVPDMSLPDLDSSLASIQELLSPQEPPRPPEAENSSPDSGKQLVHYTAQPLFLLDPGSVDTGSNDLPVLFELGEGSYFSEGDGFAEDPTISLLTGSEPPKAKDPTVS
# How it was run: as §1
# SPIC = target: T2, SPIC (Homo sapiens, UniProt Q8N5J4 1-248); conditions: protein: recombinant; tags: N-terminal GST; dsDNA, one strand shown
# T2 sequence: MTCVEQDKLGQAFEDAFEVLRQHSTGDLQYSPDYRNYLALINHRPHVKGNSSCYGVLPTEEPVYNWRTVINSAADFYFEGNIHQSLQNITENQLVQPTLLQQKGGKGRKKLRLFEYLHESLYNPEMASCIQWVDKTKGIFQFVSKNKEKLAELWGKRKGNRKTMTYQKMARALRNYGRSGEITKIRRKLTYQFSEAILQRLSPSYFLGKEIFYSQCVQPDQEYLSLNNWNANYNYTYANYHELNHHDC
# How it was run: as §1
# ELF4 = ELF4 (Homo sapiens, UniProt Q99607 1-663); conditions: protein: recombinant; tags: N-terminal GST; dsDNA, one strand shown
# Sequence of ELF4 (Q99607 whole entry): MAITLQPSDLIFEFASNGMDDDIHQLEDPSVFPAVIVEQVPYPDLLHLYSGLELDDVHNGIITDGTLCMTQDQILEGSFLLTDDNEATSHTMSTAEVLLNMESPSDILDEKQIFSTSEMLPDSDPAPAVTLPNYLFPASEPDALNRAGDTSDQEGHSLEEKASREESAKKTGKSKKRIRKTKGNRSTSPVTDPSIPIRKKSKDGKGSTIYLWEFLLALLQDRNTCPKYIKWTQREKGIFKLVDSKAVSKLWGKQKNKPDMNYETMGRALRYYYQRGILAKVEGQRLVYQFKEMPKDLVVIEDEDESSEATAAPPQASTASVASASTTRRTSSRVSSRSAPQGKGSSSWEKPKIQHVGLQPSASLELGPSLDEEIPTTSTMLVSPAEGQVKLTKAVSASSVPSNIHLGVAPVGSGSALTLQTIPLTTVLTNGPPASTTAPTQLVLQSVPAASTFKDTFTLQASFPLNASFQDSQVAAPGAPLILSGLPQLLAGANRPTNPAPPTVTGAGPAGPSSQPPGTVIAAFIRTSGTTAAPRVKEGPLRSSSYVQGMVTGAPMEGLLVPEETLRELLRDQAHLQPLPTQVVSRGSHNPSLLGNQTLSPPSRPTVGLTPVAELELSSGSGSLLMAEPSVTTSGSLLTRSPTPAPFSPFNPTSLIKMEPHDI
# How it was run: as §1
# ELK4 = target: T3, ELK4 (Homo sapiens, UniProt P28324-2 1-405); conditions: protein: recombinant; tags: N-terminal GST; dsDNA, one strand shown
# T3 sequence: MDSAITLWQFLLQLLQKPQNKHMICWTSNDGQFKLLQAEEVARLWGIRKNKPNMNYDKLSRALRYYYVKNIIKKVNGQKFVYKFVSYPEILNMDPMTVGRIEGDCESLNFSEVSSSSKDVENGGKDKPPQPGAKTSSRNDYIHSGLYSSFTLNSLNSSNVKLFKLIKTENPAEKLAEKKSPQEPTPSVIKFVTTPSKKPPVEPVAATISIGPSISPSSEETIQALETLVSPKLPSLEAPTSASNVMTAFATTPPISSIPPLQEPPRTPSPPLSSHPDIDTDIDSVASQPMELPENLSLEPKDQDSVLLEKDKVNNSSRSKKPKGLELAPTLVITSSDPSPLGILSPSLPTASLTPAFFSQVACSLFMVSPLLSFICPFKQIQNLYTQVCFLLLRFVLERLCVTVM
# How it was run: as §1
# ELF3 = target: T4, ELF3 (Homo sapiens, UniProt P78545 1-371); conditions: protein: recombinant; tags: N-terminal GST; dsDNA, one strand shown
# T4 sequence: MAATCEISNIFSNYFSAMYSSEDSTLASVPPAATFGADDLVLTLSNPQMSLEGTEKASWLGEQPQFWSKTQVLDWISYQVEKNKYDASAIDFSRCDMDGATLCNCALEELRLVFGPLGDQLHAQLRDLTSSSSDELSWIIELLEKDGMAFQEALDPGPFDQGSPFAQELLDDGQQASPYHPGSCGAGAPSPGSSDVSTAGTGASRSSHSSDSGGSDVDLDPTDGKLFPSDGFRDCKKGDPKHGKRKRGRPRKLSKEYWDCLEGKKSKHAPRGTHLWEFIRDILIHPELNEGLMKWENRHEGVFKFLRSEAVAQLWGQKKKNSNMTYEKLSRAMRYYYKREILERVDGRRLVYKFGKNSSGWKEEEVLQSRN
# How it was run: as §1
# CRX = CRX (Homo sapiens, UniProt O43186 1-299); conditions: protein: recombinant; tags: N-terminal GST; dsDNA, one strand shown
# Sequence of CRX (O43186 whole entry): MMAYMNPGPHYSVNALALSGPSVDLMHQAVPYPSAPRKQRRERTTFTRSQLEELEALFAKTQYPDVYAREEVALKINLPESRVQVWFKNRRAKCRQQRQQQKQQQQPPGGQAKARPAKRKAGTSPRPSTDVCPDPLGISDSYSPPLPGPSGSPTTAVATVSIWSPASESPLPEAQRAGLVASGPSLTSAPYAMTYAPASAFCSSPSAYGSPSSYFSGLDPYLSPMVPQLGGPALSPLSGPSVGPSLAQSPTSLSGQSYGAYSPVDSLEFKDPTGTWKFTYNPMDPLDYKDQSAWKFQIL
# How it was run: as §1
# ETV1 = ETV1 (Homo sapiens, UniProt P50549 1-477); conditions: protein: recombinant; tags: N-terminal GST; dsDNA, one strand shown
# Sequence of ETV1 (P50549 whole entry): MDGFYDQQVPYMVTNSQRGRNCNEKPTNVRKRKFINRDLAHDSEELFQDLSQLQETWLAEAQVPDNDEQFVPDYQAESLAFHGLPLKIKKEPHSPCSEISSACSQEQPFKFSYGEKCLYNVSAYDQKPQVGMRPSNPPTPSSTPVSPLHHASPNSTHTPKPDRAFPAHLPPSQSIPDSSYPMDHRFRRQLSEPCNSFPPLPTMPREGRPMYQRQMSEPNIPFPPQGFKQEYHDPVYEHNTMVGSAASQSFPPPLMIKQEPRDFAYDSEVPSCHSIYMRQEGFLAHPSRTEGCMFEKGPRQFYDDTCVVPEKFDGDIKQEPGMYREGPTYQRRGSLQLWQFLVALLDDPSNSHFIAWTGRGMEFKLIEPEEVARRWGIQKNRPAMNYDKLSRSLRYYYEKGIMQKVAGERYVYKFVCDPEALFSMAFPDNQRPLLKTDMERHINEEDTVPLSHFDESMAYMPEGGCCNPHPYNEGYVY
# How it was run: as §1
# ERF = target: T5, ERF (Homo sapiens, UniProt P50548 1-548); conditions: protein: recombinant; tags: N-terminal GST; dsDNA, one strand shown
# T5 sequence: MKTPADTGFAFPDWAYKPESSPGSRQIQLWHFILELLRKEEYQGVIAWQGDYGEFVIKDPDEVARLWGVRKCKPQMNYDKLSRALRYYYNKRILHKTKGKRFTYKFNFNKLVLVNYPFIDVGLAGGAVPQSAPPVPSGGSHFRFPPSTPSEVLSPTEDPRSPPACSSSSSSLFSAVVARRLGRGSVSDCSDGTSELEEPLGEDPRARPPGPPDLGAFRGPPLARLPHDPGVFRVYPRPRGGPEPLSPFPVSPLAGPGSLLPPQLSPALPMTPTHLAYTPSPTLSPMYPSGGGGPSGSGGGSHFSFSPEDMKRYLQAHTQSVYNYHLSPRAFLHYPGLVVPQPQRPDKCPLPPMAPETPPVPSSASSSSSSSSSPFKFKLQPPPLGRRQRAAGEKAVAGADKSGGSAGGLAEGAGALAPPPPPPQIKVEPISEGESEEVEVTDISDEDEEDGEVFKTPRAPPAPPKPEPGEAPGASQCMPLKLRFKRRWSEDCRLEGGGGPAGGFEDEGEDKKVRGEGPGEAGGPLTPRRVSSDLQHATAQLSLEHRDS
# How it was run: as §1
# ETV3L = target: T6, ETV3L (Homo sapiens, UniProt Q6ZN32 1-361); conditions: protein: recombinant; tags: N-terminal GST; dsDNA, one strand shown
# T6 sequence: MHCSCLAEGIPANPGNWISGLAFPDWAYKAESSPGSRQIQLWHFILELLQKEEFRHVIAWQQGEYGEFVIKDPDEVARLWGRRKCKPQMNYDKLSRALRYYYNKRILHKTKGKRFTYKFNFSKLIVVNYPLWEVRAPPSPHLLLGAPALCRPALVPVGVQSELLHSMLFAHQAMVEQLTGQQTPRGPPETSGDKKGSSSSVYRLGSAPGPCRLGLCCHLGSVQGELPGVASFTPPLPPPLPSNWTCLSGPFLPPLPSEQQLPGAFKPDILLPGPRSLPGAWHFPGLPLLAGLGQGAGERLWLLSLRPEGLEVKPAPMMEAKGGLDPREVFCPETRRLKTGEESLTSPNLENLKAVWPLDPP
# How it was run: as §1
# ETS2 = target: T7, ETS2 (Homo sapiens, UniProt P15036 1-469); conditions: protein: recombinant; tags: N-terminal GST; dsDNA, one strand shown
# T7 sequence: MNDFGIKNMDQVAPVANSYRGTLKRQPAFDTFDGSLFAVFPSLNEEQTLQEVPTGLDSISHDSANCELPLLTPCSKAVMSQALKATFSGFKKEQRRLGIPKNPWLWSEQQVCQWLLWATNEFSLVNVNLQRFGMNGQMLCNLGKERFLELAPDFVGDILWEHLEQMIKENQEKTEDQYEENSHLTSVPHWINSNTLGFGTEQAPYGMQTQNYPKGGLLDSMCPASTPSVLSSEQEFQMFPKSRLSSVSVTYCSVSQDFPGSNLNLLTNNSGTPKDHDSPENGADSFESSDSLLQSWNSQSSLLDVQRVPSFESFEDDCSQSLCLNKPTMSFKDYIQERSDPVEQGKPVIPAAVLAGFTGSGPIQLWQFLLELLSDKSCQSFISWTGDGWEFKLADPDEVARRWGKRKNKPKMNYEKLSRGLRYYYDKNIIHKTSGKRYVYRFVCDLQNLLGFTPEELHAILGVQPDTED
# How it was run: as §1
# SPDEF = target: T8, SPDEF (Homo sapiens, UniProt O95238 1-335); conditions: protein: recombinant; tags: N-terminal GST; dsDNA, one strand shown
# T8 sequence: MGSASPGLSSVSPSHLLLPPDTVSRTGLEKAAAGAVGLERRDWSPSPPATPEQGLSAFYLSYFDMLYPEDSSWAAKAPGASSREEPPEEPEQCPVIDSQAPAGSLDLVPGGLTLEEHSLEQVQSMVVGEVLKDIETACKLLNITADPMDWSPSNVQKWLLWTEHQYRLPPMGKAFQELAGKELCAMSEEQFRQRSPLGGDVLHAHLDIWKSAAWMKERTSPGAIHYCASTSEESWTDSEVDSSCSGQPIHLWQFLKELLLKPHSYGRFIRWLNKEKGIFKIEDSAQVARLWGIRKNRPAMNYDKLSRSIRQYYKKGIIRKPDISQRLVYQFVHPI
# How it was run: as §1
# ETV7 = target: T9, ETV7 (Homo sapiens, UniProt Q9Y603 1-341); conditions: protein: recombinant; tags: N-terminal GST; dsDNA, one strand shown
# T9 sequence: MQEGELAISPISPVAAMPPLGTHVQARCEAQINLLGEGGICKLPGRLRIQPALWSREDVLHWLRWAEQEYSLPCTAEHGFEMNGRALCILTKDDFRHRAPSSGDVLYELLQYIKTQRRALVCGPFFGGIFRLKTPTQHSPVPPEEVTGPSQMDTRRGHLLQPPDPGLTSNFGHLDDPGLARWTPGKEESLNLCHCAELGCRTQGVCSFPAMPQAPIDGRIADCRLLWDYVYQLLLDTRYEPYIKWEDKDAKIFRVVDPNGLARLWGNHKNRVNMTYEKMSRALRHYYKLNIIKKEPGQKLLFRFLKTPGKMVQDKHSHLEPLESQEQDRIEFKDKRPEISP
# How it was run: as §1
# ELF5 = target: T10, ELF5 (Homo sapiens, UniProt Q9UKW6-2 1-255); conditions: protein: recombinant; tags: N-terminal GST; dsDNA, one strand shown
# T10 sequence: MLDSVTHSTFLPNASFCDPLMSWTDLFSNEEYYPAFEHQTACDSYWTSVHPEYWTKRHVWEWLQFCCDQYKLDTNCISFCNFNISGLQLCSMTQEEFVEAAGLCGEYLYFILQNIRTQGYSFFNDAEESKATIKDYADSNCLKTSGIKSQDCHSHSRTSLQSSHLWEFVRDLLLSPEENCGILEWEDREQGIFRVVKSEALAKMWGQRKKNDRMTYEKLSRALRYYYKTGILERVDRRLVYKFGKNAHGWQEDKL
# How it was run: as §1
# ETV3 = target: T11, ETV3 (Homo sapiens, UniProt P41162-2 1-143); conditions: protein: recombinant; tags: N-terminal GST; dsDNA, one strand shown
# T11 sequence: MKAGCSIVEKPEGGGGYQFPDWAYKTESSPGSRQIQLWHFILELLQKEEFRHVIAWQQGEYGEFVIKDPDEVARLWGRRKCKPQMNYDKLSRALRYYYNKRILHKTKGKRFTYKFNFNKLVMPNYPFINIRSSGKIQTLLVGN
# How it was run: as §1
# ETV6 = ETV6 (Homo sapiens, UniProt P41212 1-452); conditions: protein: recombinant; tags: N-terminal GST; dsDNA, one strand shown
# Sequence of ETV6 (P41212 whole entry): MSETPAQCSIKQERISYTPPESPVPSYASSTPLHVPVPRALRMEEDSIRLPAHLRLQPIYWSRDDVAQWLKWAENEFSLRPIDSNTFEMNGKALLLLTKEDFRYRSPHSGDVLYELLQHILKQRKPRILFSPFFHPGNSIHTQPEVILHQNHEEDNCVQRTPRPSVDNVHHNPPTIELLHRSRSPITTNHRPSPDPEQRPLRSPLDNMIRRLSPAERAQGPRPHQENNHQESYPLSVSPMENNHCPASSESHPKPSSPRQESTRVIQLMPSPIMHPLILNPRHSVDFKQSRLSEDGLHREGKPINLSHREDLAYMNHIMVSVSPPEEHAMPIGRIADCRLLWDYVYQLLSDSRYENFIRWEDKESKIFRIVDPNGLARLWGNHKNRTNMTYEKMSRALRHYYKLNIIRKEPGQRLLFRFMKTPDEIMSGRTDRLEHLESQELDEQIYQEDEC
# How it was run: as §1
Sequence,binding signal (FEV),binding signal (ETV5),binding signal (HSF1),binding signal (SPIC),binding signal (ELF4),binding signal (ELK4),binding signal (ELF3),binding signal (CRX),binding signal (ETV1),binding signal (ERF),binding signal (ETV3L),binding signal (ETS2),binding signal (SPDEF),binding signal (ETV7),binding signal (ELF5),binding signal (ETV3),binding signal (ETV6)
TGGTTA,"1.05 fold enrichment (6-mer frequency, TF over GST control)","1.03 fold enrichment (6-mer frequency, TF over GST control)","1.03 fold enrichment (6-mer frequency, TF over GST control)","1.25 fold enrichment (6-mer frequency, TF over GST control)","1.02 fold enrichment (6-mer frequency, TF over GST control)","1.06 fold enrichment (6-mer frequency, TF over GST control)","1.16 fold enrichment (6-mer frequency, TF over GST control)","1.15 fold enrichment (6-mer frequency, TF over GST control)","1.01 fold enrichment (6-mer frequency, TF over GST control)","1.05 fold enrichment (6-mer frequency, TF over GST control)","1.12 fold enrichment (6-mer frequency, TF over GST control)","1.07 fold enrichment (6-mer frequency, TF over GST control)","1.07 fold enrichment (6-mer frequency, TF over GST control)","1.16 fold enrichment (6-mer frequency, TF over GST control)","1.05 fold enrichment (6-mer frequency, TF over GST control)","1.05 fold enrichment (6-mer frequency, TF over GST control)","1.1 fold enrichment (6-mer frequency, TF over GST control)"
GGGCTT,"1.24 fold enrichment (6-mer frequency, TF over GST control)","1.18 fold enrichment (6-mer frequency, TF over GST control)","1.46 fold enrichment (6-mer frequency, TF over GST control)","1.11 fold enrichment (6-mer frequency, TF over GST control)","1.08 fold enrichment (6-mer frequency, TF over GST control)","1.22 fold enrichment (6-mer frequency, TF over GST control)","1.17 fold enrichment (6-mer frequency, TF over GST control)","1.77 fold enrichment (6-mer frequency, TF over GST control)","1.29 fold enrichment (6-mer frequency, TF over GST control)","1.19 fold enrichment (6-mer frequency, TF over GST control)","1.2 fold enrichment (6-mer frequency, TF over GST control)","1.22 fold enrichment (6-mer frequency, TF over GST control)","1.11 fold enrichment (6-mer frequency, TF over GST control)","1.28 fold enrichment (6-mer frequency, TF over GST control)","1.16 fold enrichment (6-mer frequency, TF over GST control)","1.19 fold enrichment (6-mer frequency, TF over GST control)","1.2 fold enrichment (6-mer frequency, TF over GST control)"
